Results filed as inconclusive are left out. Calls of active or inactive are those of the source. Calls come from the whole dose curve; as a rule, active = well fitted antagonist curve with a large enough effect in the main read-out, with a control signal flat; inconclusive = small, poorly fitted or top-dose-only effect; inactive = no such curve, though single readings can be large or run the other way.
Target: Neuropeptide S receptor (Homo sapiens) (UniProt Q6W5P4)
Assay: Confirmation Concentration-Response Assay for Antagonists of the Neuropeptide S Receptor: Calcium Signal Transduction
Details: CHO-NPSR cells, NPS-induced calcium flux, FDSS; series mostly up to 19.3 µM
Description: NIH Chemical Genomics Center [NCGC] NIH Molecular Libraries Probe Production centers Network [MLPCN] MLPCN Grant: X01-DA026210-01 Assay Submitter (PI): Heilig, Markus Alexander NCGC Assay Overview: Neuropeptide S receptor (NPSR), previously known as GPR154, is a recently de-orphanized G protein coupled receptor. Its endogenous ligand is the 20 amino acids peptide Neuropeptide S (NPS). […] NPS and its receptor are found in various tissues. Specifically they are highly expressed in brain areas that have been implicated in modulation of arousal, stress and anxiety. Central administration of NPS in mice produces an unusual profile of activity by inducing wakefulness and arousal, while at the same time suppressing anxiety. Therefore, NPSR may represent a novel drug target for the treatment of sleep and anxiety disorders. To identify NPSR antagonists, we developed a cell-based assay with transfected NPS receptor. NPS can stimulate the production of cAMP as well as release intracellular calcium in Chinese hamster ovary cells stably expressing NPS receptor. This change in intracellular calcium can be detected using a calcium indicator dye on a calcium imaging plate reader system (FDSS).
NCGC Assay Protocol Summary: A Chinese hamster ovary (CHO) cell line stably expressing the NPS receptor (CHO-NPSR) was obtained from Dr. Heilig lab at NIAAA and maintained in F-12 Kaighn's media (Invitrogen, Carlsbad, CA, 21127) supplemented with 10 % FBS, 100 units/ml penicillin, 100 ug/ml streptomycin and 250 ug/ml geneticin at 37C, 5% CO2 in a humidified atmosphere. Before the assay, aliquots of cells were frozen and stored at -135C. The assay was performed on a FDSS-7000 kinetic plate reader in 1536-well format. For both agonist (1-220s) and antagonist (221-400s) phases, the maximums of kinetic fluorescence responses were converted separately into text files using the instrument's software data export utility. Data for agonist response were normalized to the controls for basal activity (DMSO only) and 100% activation (NPS). […] AC50 values were determined from concentration-response data modeled with the standard Hill equation. NPS 1536-well FDSS assay protocol: (1) Frozen CHO-NPSR cells were thaw, washed once with fresh media and resuspended in F-12 Kaighn's media supplemented with 10 % FBS, 100 units/ml penicillin and 100 ug/ml streptomycin. Cells were plated at 3 ul/well (1200 cells) to black, clear-bottom, tissue-culture treated 1536-well plates, and then cultured at 37C, 5 % CO2 for 16 to 30 hours. (2) Add 3 ul of calcium dye (from High Performance PBX Calcium Assay Kit, BD Biosciences). The calcium dye was prepared according to the manufactory's instruction. (3) Incubation at 37C, 5 % CO2 for 60 to 120 min. (4) Load plates to FDSS-7000. The following steps were performed on FDSS-7000. (5) Record fluorescent background (Ex 480 nm, Em 520-560 nm) for 10 s. (6) Add 23 nl/well of compound in DMSO solution. The final titration for each compound was between 0.6 nM and 46 uM. Record agonist response for 210 s. (7) Add 2 ul of stimulation reagent (1X HBSS buffer, 0.1% BSA, 60 nM NPS). Record antagonist response for 140 s. Keywords: MLSMR, MLPCN, NIH Roadmap, qHTS, NCGC, NPS, Neuropeptide S Antagonists

Sequence of Neuropeptide S receptor (Homo sapiens) (Q6W5P4 whole entry, looked up): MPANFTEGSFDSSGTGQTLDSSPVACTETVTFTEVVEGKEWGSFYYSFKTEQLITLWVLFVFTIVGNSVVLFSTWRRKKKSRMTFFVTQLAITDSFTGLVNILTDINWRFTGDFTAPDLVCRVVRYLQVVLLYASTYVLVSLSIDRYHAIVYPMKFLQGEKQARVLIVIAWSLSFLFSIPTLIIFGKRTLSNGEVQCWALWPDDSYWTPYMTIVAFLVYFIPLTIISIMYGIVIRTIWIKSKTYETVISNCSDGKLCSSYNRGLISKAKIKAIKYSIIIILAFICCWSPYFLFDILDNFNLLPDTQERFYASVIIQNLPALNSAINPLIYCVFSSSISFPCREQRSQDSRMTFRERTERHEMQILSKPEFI

| Structure (SMILES) | Potency |
| --- | --- |
| C[C@H]1CCCC(=O)CCCCCc2cc(O)cc(O)c2C(=O)O1 | inactive |
| Cc1c(P(=S)(c2ccccc2)c2ccccc2)[n+]2ccccc2n1C | 200 nM (active) |
| CCOC(=O)c1c(-n2c(C)cc(C=C3C(=O)NC(=S)NC3=O)c2C)sc2c1CCCC2 | 2000 nM (active) |
| C=CCN1C(=O)/C(=C/c2cccs2)C(=O)NC1=S | 11200 nM (active) |
| CC(=O)Nc1cc([As](=O)(O)O)ccc1O | inactive |
| C=C(C=O)C[C@@H]1C[C@H](O)C2OC3C[C@]4(C)OC5/C=C\CC6OC7C(CC=CCC6OC5CCCC4OC3CC2O1)OC1CC2OC3CC(=O)OC3C[C@@H](C)C[C@@]2(C)OC1C[C@@H]7C (stereo not given in full) | 501 nM (active) |
| Cc1cccc(N2C(=O)NC(=O)/C(=C\c3cnn(-c4ccccc4)c3)C2=O)c1 | 10000 nM (active) |
| Cc1cc(C=C2C(=O)NC(=S)NC2=O)c(C)n1-c1ccc2c(c1)OCO2 | 12600 nM (active) |
| CNc1ccc2oc(C[C@H]3O[C@@]4(CC[C@H]3C)O[C@H]([C@H](C)C(=O)c3ccc[nH]3)[C@H](C)C[C@H]4C)nc2c1C(=O)O | 15.8 nM (active) |
| C=C1C(=O)O[C@@H]2C[C@@H](C)[C@@H]3C=CC(=O)[C@@]3(C)[C@@H](OC(=O)CC(=O)O[C@H]3[C@@H]4C(=C)C(=O)O[C@@H]4C[C@@H](C)[C@@H]4C=CC(=O)[C@]43C)[C@H]12 | 89.1 nM (active) |

From PubChem BioAssay AID1489 (National Center for Advancing Translational Sciences (NCATS), 2009)
